From PubChem BioAssay
Compounds with a hit are over-represented: about 2.2% of the library has one in this group of screens.
IEC-6 cytotox: cytotoxicity in IEC-6 intestinal epithelial cells, primary screen, cytotoxicity control for KLF5 inhibitor project, cell-based, luminescence | actives 0.78% (n = 290,000) | IEC-6 cytotoxicity, luminescence viability | inhibition, % at 5 µM; in the data active means inhibition above about 22%;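 further: 0% = plate median of test compound wells and 100% = cytotoxic reference compound wells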
BaF3 tox: parental Ba/F3 cell viability inhibition, counter-screen for JAK2V617F inhibitor project, murine pro-B, CellTiter-Glo luminescence; CellTiter-Glo ATP luminescence; inhibition, % at 5.6 µM; actives 1.1% (n = 220,000);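 active means inhibition above a per-campaign cutoff, the mean inhibition of all tested compounds plus 3 SD, cut at about 27% in these data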;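 further: 0% = DMSO wells and 100% = JAK Inhibitor I control wells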
KLF5 inh: KLF5 expression inhibitors, primary screen, DLD-1 cells, luminescence; DLD-1 KLF5 promoter-luciferase reporter; AID 1700, 2009; actives 0.23% (n = 290,000); inhibition, % at 5 µM;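 active means inhibition above a per-plate limit of that plate's mean compound inhibition plus 3 SD, cut at about 60% in these data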;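 further: 0% = DMSO wells and 100% = LY294002 at 200 µM; higher means less KLF5 promoter-driven luciferase light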
aSyn 5UTR inh: MLPCN primary screen, SNCA 5' untranslated region | inhibition, % (tested at 7.5 µM) | AID 1813, 2009 | alpha-synuclein 5'UTR reporter, inhibitor activity | actives 0.82% (n = 300,000); in the data active means inhibition above about 60%;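 further: H4 neuroglioblastoma cells stably carrying SNCA 5'UTR luciferase fusion; 0% = DMSO wells and 100% = positive control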
APP 5UTR inh: inhibitors of APP translation via 5'UTR reporter, primary screen, APP 5'UTR luciferase, SH-SY5Y cells; SH-SY5Y APP 5'UTR-luciferase reporter, luminescence; inhibition, % at 2 µM; actives 0.82% (n = 190,000); AID 1285, 2008;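 active means inhibition above a set limit, derived from the sample mean plus 3 SD, cut at about 45% in these data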
Ba/F3 V617F tox: reduced viability of JAK2V617F-dependent Ba/F3 cells, primary screen, JAK2V617F inhibitor project, cell-based, Ba/F3 EpoR-JAK2V617F, luminescence; inhibition, % at 5.6 µM; actives 1.1% (n = 220,000); ATP luminescence; AID 1446, 2008;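 active means inhibition above the campaign mean plus 3 SD over all tested compounds, cut at about 24% in these data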;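 further: cytokine-independent growth of Ba/F3 cells driven by EpoR plus mutant JAK2; 0% = DMSO-treated cells and 100% = JAK inhibitor I control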
An asterisk follows results filed as active; x = not tested or not shown.

SMILES	IEC-6 cytotox	BaF3 tox	KLF5 inh	aSyn 5UTR inh	APP 5UTR inh	Ba/F3 V617F tox
Cc1cc(N(C(=O)c2ccco2)C(C(=O)NC2CCCCC2)c2ccccc2)ccc1-n1cnnn1 (stereo unspecified)	-6	51*	1	-6	-9	-3
COC(=O)c1ccc(C2C(C#N)=C(N)Oc3cc(N)ccc32)cc1 (stereo unspecified)	-3	x	3	-4	x	x
CC(C)c1ccc(/C=N/Nc2cc(N3CCOCC3)nc(N3CCOCC3)n2)cc1	-2	4	-18	x	-4	0
O=C(O)c1ccc(Cl)c(S(=O)(=O)Nc2ccc(OCc3ccccc3)cc2)c1	-5	x	-43	-69	x	x
CCOc1ccc(NC(C(=O)Nc2cccc(C(C)=O)c2)c2ccccc2)cc1 (stereo unspecified)	6	54*	11	0	5	51*
COCCN(Cc1cc2ccc(C)cc2n2nnnc12)Cc1nnnn1C(C)(C)C	-4	1	-46	17	46*	-3
COc1cc(/C=N/NS(=O)(=O)c2ccc(C)cc2)ccc1OCc1cccc(C(=O)O)c1	-5	0	34	90*	31	-1
CCCN(CCC)S(=O)(=O)c1ccc(C(=O)Nc2nnc(-c3cc(OC)cc(OC)c3)o2)cc1	1	9	26	82*	4	12
COc1ccc(COC(=O)c2cc([N+](=O)[O-])ccc2N2CCOCC2)cc1F	x	x	x	68*	x	x
Cc1cccc(C)c1OCC(O)CN(Cc1ccccc1O)C1CCCCC1 (stereo unspecified)	1	3	-38	62*	4	2
CCCNC(=O)c1ccc2c(=O)c(O)c(-c3ccc(OC)cc3)[nH]c2c1	x	x	x	88*	x	x
Cc1cc(C)n(-c2ccc(C(=O)N3CCC(CO)(Cc4ccccc4)CC3)cc2)n1	3	16	-4	-27	-7	4
CC1CCN(Cc2c(C(=O)N/N=C/c3ccc(C(C)(C)C)cc3)nnn2-c2nonc2N)CC1	-4	x	-26	64*	x	x
CC[C@@]1(O)C(=O)OCc2c1cc1n(c2=O)Cc2cc3c(N)cccc3nc2-1	x	x	x	103*	x	x
CCOc1ccc(-c2nnc(-c3ccccc3)n2-c2ccccc2)cc1	-9	1	0	-22	-15	0
N#C/C(=C\c1cn(Cc2ccccc2)c2ccccc12)C(=O)NCc1ccco1	2	9	9	68*	2	3
COc1ccccc1C(c1c(N)n(C)c(=O)n(C)c1=O)C(C)[N+](=O)[O-] (stereo unspecified)	-8	3	-1	-14	x	-4
O=C1c2cccc3c(N4CCCCC4)ccc(c23)C(=O)N1c1ccc(Cl)cn1	0	9	3	x	-18	0
O=[N+]([O-])c1ccc(/C=N/n2cnc3ccccc32)s1	4	1	-9	68*	6	0
COc1ccc(C(=O)c2no[n+]([O-])c2C(=O)c2ccc(OC)cc2)cc1	4	8	-43	-21	-9	3
O=C(CN1CCOCC1)NNc1c2ccccc2nc2ccccc12	-2	0	-46	-1	x	0
COc1ccc2cc3c(N)nn(C(=O)c4ccccc4Cl)c3nc2c1	14	-6	-26	65*	x	-5
CCCCc1c(C)c(C#N)c2nc3ccccc3n2c1Cl	3	4	-16	109*	82*	-5
COc1ccccc1C(=O)OCC(=O)NC1CCCC1	-2	x	-30	-29	x	x
Clc1ccc(-n2ncc3c(N4CCCC4)ncnc32)cc1	3	4	-48	92*	-161	-2
SMILES	IEC-6 cytotox	BaF3 tox	KLF5 inh	aSyn 5UTR inh	APP 5UTR inh	Ba/F3 V617F tox
O=C(Cc1csc(-c2ccccc2)n1)NCc1cccs1	-2	0	-17	-20	-4	-4
COc1ccc(Nc2nc(N3CCCCC3)c3ccccc3n2)cc1	5	35*	-5	-13	-8	7
O=C(CN1C(=O)NC2(CCCCC2)C1=O)NCC(=O)Nc1ccc(F)c(F)c1	x	x	x	1	x	x
CCCN1CCN(CCCNC(=O)c2cc3c(s2)-c2c(C)cccc2OC3)CC1	10	x	-29	8	x	x
CC(C)c1ccc(C2C3=C(COC3=O)Nc3cc4c(cc32)OCO4)cc1 (stereo unspecified)	90*	77*	72*	123*	95*	71*
COc1ccc2c(c1)c1ccc3c(c1n2C)C(=O)C=CC3=O	6	35*	-41	x	x	58*
C=CCNC(=O)C1CC2Cn3c(nc4cc(Cl)c(Cl)cc43)C2N1C (stereo unspecified)	x	x	x	-22	x	x
Cc1cc(N2CC(C)OC(C)C2)nc2ccccc12 (stereo unspecified)	3	5	-1	-11	6	5
CN1/C(=C\C(=O)COC(=O)CN2C(=O)C3CC=CCC3C2=O)C(C)(C)c2ccccc21 (stereo unspecified)	-2	4	-17	1	-2	5
COc1ccc(C(=O)NNC(=S)NC(=O)/C=C/c2cccs2)cc1	-4	8	-31	30	34	-2
COCCN1C(=O)N(c2cccc(C)c2)C(=O)C1CC(=O)Nc1ccc(OC)cc1 (stereo unspecified)	0	x	-28	10	x	x
Cn1c(=O)n(C)c2cc(NS(=O)(=O)c3ccc(C(C)(C)C)cc3)ccc21	9	30*	-22	-23	0	12
CCN(C(=O)COC(=O)c1ccccc1NCCO)c1cccc2ccccc12	x	x	x	9	x	x
COc1nnc(-c2ccc(N3CCCCC3)c(N)c2)c2ccccc12	6	46*	-9	-46	-18	37*
Cc1cccc(N(Cc2ccccc2)C(=O)c2cc(S(=O)(=O)N3CCOCC3)ccc2Cl)c1	x	x	x	-3	x	x
O=C(CC1C(=O)NCCN1Cc1c(F)cccc1Cl)NCCCn1cccn1 (stereo unspecified)	0	-3	-5	4	x	0
CC(C)=CCc1c(O)cc2oc3c(CC=C(C)C)c(O)c(O)c(CC=C(C)C)c3c(=O)c2c1O	x	x	x	62*	x	x
CN(C)c1ccc(-c2n(C)c3ccccc3[n+]2C)cc1	10	71*	-38	8	x	91*
CC(=O)c1ccc(OCC(O)COc2ccc(C(C)=O)cc2)cc1	1	96*	-14	12	11	3
COc1ccc(C(=O)NC2CC2)cc1OC1CCN(Cc2ccc(F)cc2Cl)CC1	3	x	-12	21	x	x
Brc1ccc(-c2nc(-c3ccccn3)no2)o1	7	6	-25	80*	-92	1
Cc1ccc(C(=O)C[n+]2cc(-c3ccc(C)cc3)n3c2CCCCC3)cc1	20	89*	3	5	-4	102*
